Records with an inconclusive call do not appear. Activity calls are given as the source filed them. The call rests on the fitted dose curve; in most records, active means well fitted inhibition curve with a large enough effect; inconclusive means small, poorly fitted or top-dose-only effect; inactive means flat fitted curve, though single readings scatter.
Target: Ferritin light chain (Equus caballus) (UniProt P02791)
Test: Confirmation Assay for Identification of Novel General Anesthetics; further: nearly all actives have a fitted effect of over 40% in size
Details: apoferritin 1-aminoanthracene fluorescence displacement
Outline: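 Horse apoferritin (10 uM) pre-loaded with 1-AMA (50% saturated, PBS) exposed to compounds 10 min at room temperature; loss of 1-AMA fluorescence (380/535 nm) scaled between free and bound ligand, curves fitted with Hill equation.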
Potency means the concentration at half of the fitted maximal effect.

Chain of Ferritin light chain (Equus caballus) (P02791 2-175 limits assumed): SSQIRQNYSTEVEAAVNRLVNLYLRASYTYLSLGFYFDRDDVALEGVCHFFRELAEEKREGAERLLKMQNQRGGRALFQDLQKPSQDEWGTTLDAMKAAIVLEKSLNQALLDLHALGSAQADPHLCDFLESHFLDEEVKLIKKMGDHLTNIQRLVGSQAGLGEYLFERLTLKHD

Potency, active:
Cc1c(Br)cc(C(=O)N2CCCCCC2)c(C)c1C 17.8 µM, C=C(C)C(=O)OC1(C(F)(F)F)Oc2cc(C)ccc2NC1=O (stereo not drawn) 15.8 µM, O=C(Nc1cccc(Cl)c1)OCc1cncs1 15.8 µM, Cc1ccc(Cn2cccc(NC(=O)NCc3ccccc3)c2=O)cc1 7.08 µM, CCCNC(=O)c1csc2c1CCCCC2 28.2 µM, Oc1ccc(C(=S)N2CCCCCC2)cc1 14.1 µM, Cc1ccc(CNC(=O)CN2N=C(c3ccccc3)CCC2=O)cc1 5.19 µM, Cc1ccc(CNc2ncnc3c2cnn3-c2ccc(C)cc2C)cc1 15.8 µM, COc1cccc(NS(=O)(=O)c2ccc(Br)s2)c1 15.8 µM, Clc1ccc(Nc2nc(C3CC3)cs2)cc1 39.8 µM, N#Cc1ccccc1NCc1ccccc1 11.2 µM, O=C(CN1CCOCC1)Nc1ccc(C2CCCCC2)cc1 31.6 µM, Cc1ccc(NC(=O)N2CCCCCC2)cc1 12.6 µM, Nc1ccc(Nc2ccccc2)c(Cl)c1 12.6 µM, O=C(CSCc1ccccc1)Nc1cc([N+](=O)[O-])ccc1F 31.6 µM, c1cnc(NC2CCCCCC2)nc1 15.8 µM, COc1cc(CNCCO)ccc1OCCc1ccccc1 15.8 µM, NS(=O)(=O)c1cccnc1Nc1cccc(C(F)(F)F)c1 10 µM, O=C(Nc1ccc(Cl)c(Cl)c1)OCc1cncs1 28.2 µM, CC(NC(=O)COC(=O)Cc1ccsc1)C1CC2CCC1C2 (stereo not drawn) 31.6 µM, Cc1cc(C)c(C)c(OCC(=O)N2CCCCCC2)c1 17.8 µM, O=C(CCc1ccccc1)Nc1cc(Cl)ccc1O 6.31 µM, Cc1cc(OC(C)C)c2c(-c3ccccc3)cc(=O)oc2c1 35.5 µM, CC(C)(Nc1ccccc1)C(=O)c1ccccc1 12.6 µM, Cc1ccc(C2=NN(CC(=O)NC(C)c3ccccc3)C(=O)CC2)cc1 (stereo not drawn) 31.6 µM, O=[N+]([O-])c1ccc(CNc2cccc(Cl)c2)s1 15.8 µM, Cc1ccc(NC(=O)Cn2nc(-c3ccco3)ccc2=O)cc1Cl 28.2 µM, COc1ccc(-c2ccc(=O)n(CC(=O)NCc3ccco3)n2)cc1 14.1 µM, Nc1cc(N)nc(SCC(=O)N2CCc3ccccc32)n1 7.08 µM, Cc1ccc(-c2ccc(=O)n(Cc3ccc(F)cc3)n2)cc1 35.5 µM, Oc1ccc(C2C[C@H]3CC[C@@H]2C3)cc1O (stereo partly drawn) 7.08 µM, O=C(Nc1cccc(Cl)c1)N1CCc2ccccc2C1 11.2 µM, CCCNC(=O)OCCC12CC3CC(CC(C3)C1)C2 7.08 µM, Fc1ccccc1CSc1nc2ccccc2[nH]1 15.8 µM, O=C(COc1ccccc1)N1CCCCCCC1 12.6 µM, Nc1nc(-c2cc(Cl)cc(Cl)c2OC(F)F)cs1 8.91 µM, Cc1ccc(-c2ccc(=O)n(CC(=O)NCCC(C)C)n2)cc1 5.01 µM, Cc1cc(C)n2nc(CC(=O)NC3CCCC(C)C3C)nc2n1 (stereo not drawn) 15.8 µM

Reference: PubChem BioAssay AID489008 (National Center for Advancing Translational Sciences (NCATS), 2010)
